Screening data: PubChem BioAssay, National Center for Advancing Translational Sciences (NCATS)
This is a sample that favours compounds with a hit; in the whole collection about 9.2% have one here.
ELG1 repair inh: qHTS screen for small molecules that inhibit ELG1-dependent DNA repair in human embryonic kidney (HEK293T) cells expressing luciferase-tagged ELG1; Potency, µM (highest dose often 46.1 µM), for inactives: at the highest dose activity change, negative = inhibition, usual class: inhibitors; AID 504467, 2011; HEK293T ELG1-luciferase reporter, luminescence, 16 h; DNA damage induced by 5-fluorouridine; 2.3% of 330,000 active; further: on the % scale 0 is the no-effect control and ±100 the full control effect; nearly all actives have a fitted effect of over 55% in size
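5-Fluorouridine DNA damage + compound/DMSO, 2,000 cells/well, 16 h, 37 °C/5% CO2. ONE-Glo, 30 min RT, luminescence. Readout = decrease in reporter signal.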
ELG1 genotoxic: qHTS screen for small molecules that induce genotoxicity in human embryonic kidney (HEK293T) cells expressing luciferase-tagged ELG1. HEK293T ELG1-luciferase reporter, luminescence, 16 h. Potency, µM (series often up to 46 µM), inactives show at the highest dose activity change, positive = activation, most hits filed as activators. 1.3% of 330,000 active; further: % of control where 0% means no effect; nearly all actives have a fitted effect of over 60% in size
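ELG1-luciferase HEK293T cells, 2,000/well; compound pinned in; 16 hr, 37 °C, 5% CO2; ONE-Glo, 30 min RT; luminescence on CCD imager.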
FLuc counter: qHTS profiling assay for firefly luciferase inhibitor/activator using purifed enzyme and Km concentrations of substrates (counterscreen for miR-21 project). purified FLuc, Km substrates, luminescence inhibition. 6.9% of 360,000 active. Luciferin 4-monooxygenase (Photinus pyralis), P08659. Potency, µM (doses to about 57.5 µM), for the others: at the top dose activity change, negative = inhibition, hits mostly inhibitors;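 further: plate controls were vehicle for no effect and reference inhibitor for full effect; nearly all actives have a fitted effect of over 55% in size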
Target sequence (P08659 whole entry, looked up): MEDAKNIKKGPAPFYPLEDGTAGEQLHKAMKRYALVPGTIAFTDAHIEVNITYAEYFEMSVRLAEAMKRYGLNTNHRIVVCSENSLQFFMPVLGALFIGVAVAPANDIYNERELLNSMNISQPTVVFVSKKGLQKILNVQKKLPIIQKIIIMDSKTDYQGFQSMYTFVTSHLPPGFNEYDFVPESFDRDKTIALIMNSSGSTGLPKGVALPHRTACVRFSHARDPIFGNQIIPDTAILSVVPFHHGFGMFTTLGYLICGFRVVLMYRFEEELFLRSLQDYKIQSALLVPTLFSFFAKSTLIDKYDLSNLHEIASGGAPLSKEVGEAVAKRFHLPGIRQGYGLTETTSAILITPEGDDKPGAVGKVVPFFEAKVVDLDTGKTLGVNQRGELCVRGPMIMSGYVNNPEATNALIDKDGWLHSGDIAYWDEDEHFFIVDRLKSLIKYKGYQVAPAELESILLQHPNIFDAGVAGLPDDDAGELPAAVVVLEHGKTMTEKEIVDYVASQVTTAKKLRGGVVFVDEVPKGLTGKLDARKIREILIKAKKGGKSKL
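Purified P. pyralis luciferase (10nM final) with 10uM D-luciferin and 10uM ATP (Km levels) in 50mM Tris acetate pH 7.5, 10mM Mg acetate, 0.01% Tween-20, 0.05% BSA; qHTS 6-point titration, ~60 µM downward; luminescence read.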
Rab9 prom act: qHTS Assay for Rab9 Promoter Activators | Huh7 Rab9 promoter-luciferase reporter, luminescence, 24 h | 2.8% of 320,000 active | Potency, µM (highest dose often 9.22 µM), for inactives: at the top dose activation, negative = inhibition, actives largely listed as activators | AID 485297, 2010; further: % of control where 0% means no effect; nearly all actives have a fitted effect of over 60% in size
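Luciferase signal after 10 min detection reagent at ambient indicates Rab9 promoter upregulation; stably transfected Huh7 cells were treated 24 h with compound in DMSO at 37 °C, 5% CO2.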
NPC1 promoter act: qHTS Assay for NPC1 Promoter Activators | Huh7 NPC1 promoter luciferase reporter, 24 h | Potency, µM (series often up to 9.22 µM), for inactives: at the highest dose activation, most hits filed as activators | 2.4% of 320,000 active | AID 485313, 2010; further: % of control where 0% means no effect; nearly all actives have a fitted effect of over 60% in size
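Compounds in DMSO were transferred onto Huh7 NPC1-luciferase reporter cells pre-incubated 2 h; after 24 h at 37 °C, Amplite reagent was dispensed and luminescence recorded 10 min later.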
SMN2 splice enh: qHTS Assay for Enhancers of SMN2 Splice Variant Expression; Potency, µM (series often up to 46.1 µM), inactives show at the highest dose activity change, positive = activation, actives largely listed as activators; 2.8% of 210,000 active; HEK293 SMN2-luciferase splicing reporter, luminescence, 30-36 h; further: % of control where 0% means no effect; nearly all actives have a fitted effect of over 55% in size
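HEK293 cells carry an SMN2 minigene-luciferase reporter in which exon 7 inclusion puts luciferase in frame. Cells were seeded at 2000 cells/well, attached for 10-12 hours, then exposed to compounds for 30-36 hours at 37C before ONE-Glo luminescence.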
The depositor's hits bear a star; u = inconclusive; x = no result given; [ ] = another dose, or the depositor's remark. The call rests on the fitted dose curve; in most records, active means well fitted curve in the direction sought with a large enough effect; inconclusive means small, poorly fitted or top-dose-only effect, or another doubt; inactive means no such curve, though single readings can be large; an effect the other way counts as inactive or inconclusive. Potency means the concentration at half of the fitted maximal effect.

SMILES	ELG1 repair inh	ELG1 genotoxic	FLuc counter	Rab9 prom act	NPC1 promoter act	SMN2 splice enh
CN(C)c1cccc(C(=O)Nc2ccc3nc4n(c(=O)c3c2)CCCCC4)c1	-27.9%	9.8%	13.5µM*	25.4%	8.0%	-1.9%
C/C(=N\Nc1ccc(Cl)c(C(=O)O)c1)c1cccs1	u	5.5%	u	u	u	x
Cc1ccc(Nc2nnc(SCC(=O)Nc3cccc(S(=O)(=O)N4CCCCC4)c3)s2)cc1	-22.0%	-2.3%	2.69µM*	17.3%	15.5%	24.4%
CCOc1ccc(C2c3[nH]c4ccccc4c3CCN2C(=O)CCc2ccccc2)cc1 (stereo not given)	x	x	3.2%	x	x	x
COc1ccc(NC(=O)CO/N=C/C(=O)Nc2ccccc2C)c([N+](=O)[O-])c1	-19.3%	-0.9%	u	10.9%	18.4%	x
CC(C)c1ccc(NC(=O)C(=O)c2cn(CC(=O)N3CCCCC3)c3ccccc23)cc1	u	-6.6%	u	-3.3%	1.1%	11.7%
Cc1ccc(Nc2nc(N)nc(CSc3nncn3C)n2)cc1	u	u	13.5µM*	2.82µM*	3.16µM*	17.8µM*
Cc1ccc(/C=C2/SC(=O)N(CC(=O)N3CCOCC3)C2=O)s1	25.6%	5.2%	u	-5.1%	-1.2%	7.1%
Clc1ccc(Nc2nc(N3CCOCC3)nc(N3CCOCC3)n2)cc1Cl	1.64µM*	8.4%	-0.5%	-12.5%	-13.9%	x
CC(C)N1C(=O)S/C(=C\c2ccc(-c3ccc(Cl)c(C(=O)O)c3)o2)C1=O	u	1.16µM*	3.01µM*	0.398µM*	0.501µM*	x
N/C(=N\OC(=O)c1ccccc1F)c1cccc([N+](=O)[O-])c1	u	u	3.38µM*	2.82µM*	2.82µM*	x
Cc1ccc(S(=O)(=O)CCC(=O)c2ccc(F)cc2)cc1	7.9%	-3.3%	2.6%	10.0%	-1.6%	x
Cc1cccc(C(=O)Nc2ccc3ccccc3c2)c1	u	u	2.39µM*	0.631µM*	u	x
COc1ccc(CCNC(=O)c2cc(C(=O)c3cc(C)ccc3O)cn(CCc3ccc(OC)cc3)c2=O)cc1	13µM*	-6.6%	2.5%	-1.4%	-3.9%	-43.9%
O=C(Nc1ccc(F)c(F)c1)c1ccc(F)c(S(=O)(=O)N2CCC3(CC2)OCCO3)c1	7.3µM*	-7.0%	-0.9%	-10.2%	-13.3%	-85.6%
CCC(C)(C)NC(=O)C1CCN(S(=O)(=O)c2c(C)noc2/C=C/c2ccc(C)cc2)CC1	x	x	-0.5%	x	x	x
CCOc1ccc(C(=O)CCN2CCCCCC2)cc1	-4.6%	0.2%	-12.6%	-1.4%	-1.1%	12.8%
CCN(CC)S(=O)(=O)c1ccc(N=Nc2c(C)[nH]n(C(N)=S)c2=O)cc1	u	16.3%	8.49µM*	u	u	u
CCc1ccc(NC(=O)NC2CCCCCCC2)cc1	u	u	3.79µM*	1.12µM*	0.708µM*	x
Cc1c2cnn(CC(=O)N3CCCCC3)c(=O)c2c(C)n1Cc1ccc(Cl)cc1	x	x	0.1%	x	x	-11.9%
O=C(O)c1ccc(NC(=O)c2cc3ccccc3o2)cc1	u	u	2.13µM*	u	u	6.31µM*
Cc1ccc(S(=O)(=O)Nc2ccc(N3CCOCC3)nc2)cc1	-0.5%	1.7%	2.2%	-5.2%	-4.4%	-5.0%
COc1ccc(/C=C/C(=O)Nc2nc(C)c(C(=O)N(C)C)s2)cc1OC	7.0%	6.7%	-3.0%	5.0%	1.9%	1.0%
CCCCC(=O)OCC(=O)c1ccc(OCC)cc1	u	4.6%	0.849µM*	10.5%	17.1%	-5.4%
N#CCc1c(C#N)c(N)nc(N2CCN(C=O)CC2)c1C#N	-1.2%	2.0%	0.4%	-3.3%	23.3%	-1.0%
SMILES	ELG1 repair inh	ELG1 genotoxic	FLuc counter	Rab9 prom act	NPC1 promoter act	SMN2 splice enh
COc1cccc(C(=O)Nc2ccccc2)c1	u	u	23.9µM*	u	u	u
COc1ccc(NC(=O)OC(C)C)cc1	u	u	12µM*	2.24µM*	2µM*	11.2µM*
COc1cccc(-c2ncc3ccccc3c2COC(=O)c2ccc(C(F)(F)F)cc2)c1	20.6µM*	1.8%	3.6%	-3.3%	-1.3%	x
COc1ccc(CC(=O)c2ccc(O)cc2O)cc1	u	u	u	u	u	-83.1%
O=C(Nc1cccc(Cl)c1)Nc1ccccc1C(=O)O	u	u	0.849µM*	0.126µM*	0.562µM*	x
O=C(O)c1c2c(nc3ccccc13)/C(=C/c1ccc(O)cc1)CCC2	4.4%	0.1%	19µM*	8.5%	2.3%	19.8%
C[C@H]1Cc2c(-c3ccccc3)nc3c(c2CO1)CN(S(=O)(=O)c1ccc(C#N)cc1)CC3	x	x	x	x	x	5.7%[9.22 µM]
CCN(CC)c1ccc(/C=N/N=C(c2ccccc2)c2ccccc2)c(O)c1	-8.1%	-1.6%	0.5%	-3.7%	-0.8%	-29.4%
CCCCn1c(N)c(N(CCOC)C(=O)COC(=O)COc2ccccc2C#N)c(=O)[nH]c1=O	15.1%	1.4%	-3.4%	-1.6%	-3.0%	x
O=C(Nc1cc2c(cc1Br)OCCCO2)c1cccnc1	u	u	u	8.0%	19.8%	x
O=C(CCc1nc2cccnc2n1Cc1ccccc1)NCc1cccc(Cl)c1	x	x	-10.9%	x	x	3.5%
Nc1nnc(-c2ccc(F)cc2)s1	u	4.1%	u	4.9%	-1.7%	6.4%
O=c1cc(-c2ccccc2)nc2nc(-c3ccco3)[nH]n12	u	u	3.38µM*	10.9%	14.5%	u
Cc1ccc(Cn2c(=O)n(-c3cccc(C(F)(F)F)c3)c(=O)c3c(C)c(C)sc32)c(C)c1	x	x	0.7%	x	x	1.9%
Cn1c(=O)c2c(nc(N3CCN(Cc4ccccc4)CC3)n2CCSc2ncccn2)n(C)c1=O	5.17µM*	10.4%	-2.2%	-6.8%	-1.2%	-8.6%
CCCSC1=C(C#N)C2(CCCCC2)C(C#N)=C(N)N1	-23.6%	-0.8%	21.3µM*	-7.3%	-0.5%	x
CSc1cccc(NC(=O)C(=O)NCc2ccccc2)c1	10.8%	1.5%	2.6%	1.4%	0.9%	x
O=C(Nc1ccccc1N1CCOCC1)c1ccc2ccccc2n1	10.5%	1.0%	7.57µM*	27.8%	26.0%	6.8%
